# Screening results from PubChem BioAssay.
# Shown is part of a subset that was picked to be rich in hits.
# nsP2pro inh: blocks chikungunya virus nsP2 protease peptide cleavage; Q8JUX6; FRET peptide cleavage, nsP2pro, fluorescence 1 h; Potency, µM (doses to about 24.9 µM), for the others: at the highest dose activity change, negative = inhibition, usual class: inhibitors; hit rate 1.1% among 31,000; note: nearly all actives have a fitted effect of over 60% in size
#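 Purified recombinant nsP2pro (150 nM final) in 10 mM Tris-HCl pH 8.0 with 0.01% Tween 20 was preincubated 15 min at room temperature with compound (7 concentrations, up to 25 uM). FRET peptide 2 substrate (2.5 uM final) was then added; fluorescence was read after 1 h.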
# nsP2 cell sec: inhibits CHIKV nsP2 protease in cells; Potency, µM (top dose mostly 51.1 µM), for inactives: at the top dose activity change, negative = inhibition, usual class: inhibitors; shares compounds with nsP2pro inh; cell-based CHIKV nsP2 protease reporter assay; hit rate 10% among 450; note: nearly all actives have a fitted effect of over 70% in size
# NSP2 full ctr: inhibits full-length CHIKV NSP2 enzyme. Full-length CHIKV NSP2 protease enzymatic counterscreen. Potency, µM (doses to about 50.7 µM), for inactives: at the top dose activity change, negative = inhibition, hits mostly inhibitors. hit rate 39% among 410. AID 1964101. shares compounds with nsP2pro inh; note: nearly all actives have a fitted effect of over 65% in size
# Furin counterscr: inhibits human furin in a CHIKV nsP2 protease selectivity counterscreen | Potency, µM (titrated, usually from 50.6 µM), for inactives: at the highest dose activity change, negative = inhibition, hits mostly inhibitors | shares compounds with nsP2pro inh | hit rate 6% among 410 | Recombinant human furin enzymatic counterscreen, fluorogenic substrate
# Target sequence (P09958 whole entry, looked up): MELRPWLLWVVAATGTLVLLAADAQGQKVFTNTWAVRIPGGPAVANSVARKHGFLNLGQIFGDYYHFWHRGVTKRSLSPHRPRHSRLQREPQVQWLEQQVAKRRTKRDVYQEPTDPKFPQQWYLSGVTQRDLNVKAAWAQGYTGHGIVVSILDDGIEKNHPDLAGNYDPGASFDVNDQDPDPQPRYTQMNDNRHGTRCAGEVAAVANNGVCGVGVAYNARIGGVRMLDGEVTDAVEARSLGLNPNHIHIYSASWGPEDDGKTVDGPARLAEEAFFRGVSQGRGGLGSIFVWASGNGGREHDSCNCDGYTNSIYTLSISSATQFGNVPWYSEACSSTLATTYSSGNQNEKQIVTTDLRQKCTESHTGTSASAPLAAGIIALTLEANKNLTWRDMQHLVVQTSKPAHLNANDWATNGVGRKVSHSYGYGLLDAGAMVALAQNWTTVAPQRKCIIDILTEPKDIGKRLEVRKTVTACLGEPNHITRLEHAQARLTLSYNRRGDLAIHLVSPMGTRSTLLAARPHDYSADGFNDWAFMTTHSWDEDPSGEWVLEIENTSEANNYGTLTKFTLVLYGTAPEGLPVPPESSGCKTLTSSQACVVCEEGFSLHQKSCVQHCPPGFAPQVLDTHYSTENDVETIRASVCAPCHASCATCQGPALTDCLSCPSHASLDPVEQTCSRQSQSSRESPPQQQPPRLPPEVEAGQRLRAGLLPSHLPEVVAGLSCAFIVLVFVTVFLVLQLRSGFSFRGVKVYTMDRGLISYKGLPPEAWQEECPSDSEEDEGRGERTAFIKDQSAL
# NS23 peptide cs: selectivity test for CHIKV nsP2 protease inhibitors: endogenous NS2/3 peptide | AID 1964103 | shares compounds with nsP2pro inh | Potency, µM (titrated, usually from 51 µM), for inactives: top-dose activity change, negative = inhibition, hits mostly inhibitors | Purified CHIKV nsP2 protease, endogenous NS2/3 peptide cleavage | hit rate 34% among 410; note: nearly all actives have a fitted effect of over 55% in size
# Papain counter: selectivity counter-screen for CHIKV nsP2 protease inhibitors: papain. Potency, µM (series often up to 51 µM), without a hit: top-dose activity change, negative = inhibition, most hits filed as inhibitors. hit rate 5% among 410. shares compounds with nsP2pro inh. purified papain protease activity, enzymatic inhibition
# nsP2pro conf qHTS: confirmation of CHIKV nsP2 protease inhibitors. shares compounds with nsP2pro inh. CHIKV nsP2 protease enzymatic activity, qHTS. Potency, µM (top dose mostly 25.5 µM), for the others: at the top dose activity change, negative = inhibition, most hits filed as inhibitors. hit rate 43% among 410. AID 1964105; note: nearly all actives have a fitted effect of over 75% in size
# HCV NS3 4A cs: inhibits HCV NS3/4A protease in an nsP2pro selectivity counterscreen. HCV NS3/4A protease biochemical counterscreen. Potency, µM (titrated, usually from 50.9 µM), actives largely listed as inhibitors. shares compounds with nsP2pro inh. AID 1964106. hit rate 20% among 410; note: nearly all actives have a fitted effect of over 55% in size
# An asterisk follows results filed as active; i = inactive; u = inconclusive; ! = not confirmed by another sample; [ ] = another dose, or the depositor's remark. Calls come from the whole dose curve. % is set by controls: 0 for no effect and ±100 for the full control effect; potency is the fitted concentration of half-maximal effect.
SMILES,nsP2pro inh,others
CCOC(=O)NNc1nncc2ccccc12,7%,
COc1ccc(C(=O)Nc2cnc(-c3ccc(Cl)cc3)nc2)cc1,-1%,
COc1ccc2[nH]cc(CCNC(=O)Nc3ccc(F)cc3)c2c1,9%,
CN(C(=O)c1cc2nc(-c3ccco3)cc(C(F)(F)F)n2n1)c1ccc(OC(F)(F)Cl)cc1,-25%,
FC(F)(F)c1ccccc1-c1nc(NCc2ccc(-c3ccc4ccccc4c3)cc2)c2ccccc2n1,-13%,
CC(O)c1ccc(-c2ccc3ncnc(N4CCOCC4)c3c2)o1 (configuration not stated),10µM*,nsP2 cell sec=u;NSP2 full ctr=16µM*;Furin counterscr=-8%;NS23 peptide cs=u;Papain counter=18%;nsP2pro conf qHTS=4%;HCV NS3 4A cs=21µM*
CCOc1ccc(CCNC(=O)c2cc3ccccc3n2Cc2cc(C)cc(C)n2)cc1OCC,-9%,
COc1cccc(-c2nc(-c3ccc(C(=O)O)cc3)no2)c1,i,
O=C1c2ccccc2-c2c(NCCc3ccccc3)c(=O)[nH]c3cccc1c23,436%,
COc1ccc(CNC(=O)c2nc(S(=O)(=O)Cc3ccccc3)ncc2Cl)cc1,6.3µM*!,nsP2 cell sec=3.7µM*!;NSP2 full ctr=16µM*;Furin counterscr=-1%;NS23 peptide cs=8.2µM*;Papain counter=-2%;nsP2pro conf qHTS=5.7µM*;HCV NS3 4A cs=u
CCOC(=O)c1ccc(N2CCN(c3cccc(Cl)c3)CC2)c(NC(=O)Nc2ccc(Cl)cc2)c1,7%,
COc1ccc(-c2ccc(CNc3ccc(N4CCN(C(=O)OC(C)(C)C)CC4)cc3)o2)cc1,i,
CCS(=O)(=O)N1CCC2(CC1)CN(c1cccc(F)c1)C2c1ccccc1 (configuration not stated),-4%,
O=C1Nc2ccccc2/C1=C\c1ccc([N+](=O)[O-])cc1,-9%,
